TMEM16A inh: blocks the mouse calcium-activated chloride channel TMEM16A. AID 588511. actives 1.2% (n = 310,000). HEK293 TMEM16A/YFP iodide influx fluorescence, ionomycin. normalized B-score (activity score, 25-100; higher = stronger inhibition) at 10 µM;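 active = ratio plate-corrected score three or more library SD toward inhibition, starting fluorescence score within five deviations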;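 also: score derived from kinetic fluorescence span divided by baseline fluorescence per well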
CHT inh: human CHT choline transport inhibition; CHT-expressing cells, membrane potential dye, choline response; stronger effect = lower value; Q9GZV3; B-score at 10 µM; actives 0.86% (n = 310,000);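 active = B-score over 3 SD under the library average, and starting fluorescence ratio not unusually high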;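 also: choline stimulus applied at its EC90 after an EC20 pre-addition; B-score computed on integrated fluorescence ratio after choline addition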
CHT allo act: allosterically activates the human high affinity choline transporter; Q9GZV3; CHT-expressing cells, membrane potential dye, choline EC20; stronger effect = higher value; LV-AA mutant CHT in HEK293 cells; B-score at 10 µM; actives 0.49% (n = 310,000); AID 488977;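 active = initial fluorescence not abnormally high and integrated response B-score, plate-corrected, over 3 SD above library mean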
TMEM16A act: mouse TMEM16A channel activation, primary screen; Q8BHY3; actives 0.3% (n = 340,000); B-score at 10 µM; AID 623877; HEK293 TMEM16A/YFP-H148Q/I152L, iodide quench fluorescence; stronger effect = lower value;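 active = fluorescence-ratio B-score plate-corrected deviation score at least 3 library SD below zero, with starting fluorescence score within 5 deviations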;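 also: channel opened by trigger with iodide after compound preincubation; score built on the fluorescence ratio of max minus min over baseline; more negative score means more quench and so TMEM16A activation or potentiation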
Large screens that a line does not name were inactive. Most compounds without a hit are left out; they make up all but 2.3% or so of the library.

c1ccc(-c2csc3nnc(SCc4ccc5c(c4)OCCO5)n23)cc1	TMEM16A inh 25
Cc1cc(S(=O)(=O)Nc2ccc3c(c2)n(C)c(=O)n3C)ccc1F	TMEM16A inh 100
CCOc1ccccc1N1Cc2ccccc2C1	TMEM16A act -5.5
CC(Oc1ccccc1F)c1nnc(SCC(=O)NCc2ccc3c(c2)OCO3)o1 (centres undefined)	none (no result: TMEM16A inh, CHT inh, CHT allo act)
COc1ccccc1NC(=O)Cc1nn(C)c(=O)c2ccccc12	TMEM16A inh 25
COc1c(CC=C(C)C)cc(C2CC(=O)c3c(O)cc(O)cc3O2)c(CC=C(C)C)c1O (centres undefined)	TMEM16A inh 100 (no result: TMEM16A act)
O=C(Nc1ccccc1)c1ccc(NCc2cccnc2)c(S(=O)(=O)N2CCOCC2)c1	TMEM16A act -6.81
CN1CCN(C2=C(Cl)C(=O)C(c3cnc(N4CCCCC4)s3)=C(Cl)C2=O)CC1	TMEM16A inh 100
O=C(c1ccc2nccnc2c1)N1CCCC(N2CCN(c3ccc(F)cc3)CC2)C1 (centres undefined)	none
COc1ccc(CN2Cc3cccc4c3[C@@H](CC2=O)[C@H](O)[C@H](O)C4)cc1	TMEM16A act -9.2 (no result: TMEM16A inh, CHT inh, CHT allo act)
COC(=O)c1c(C)cccc1C1CN=NC12Cc1ccccc1C2=O (centres undefined)	TMEM16A act -7.37 (no result: TMEM16A inh, CHT inh, CHT allo act)
C[C@H](CO)N1C[C@H](C)[C@@H](CN(C)S(=O)(=O)c2cn(C)cn2)Oc2c(NS(=O)(=O)c3ccccc3)cccc2C1=O	none (no result: TMEM16A inh, CHT inh, CHT allo act)
COc1ccc(-c2cn3cccnc3n2)cc1NS(=O)(=O)c1ccccc1	none
CCCc1nc(NCC2CCCO2)c2nnn(Cc3ccccc3)c2n1 (centres undefined)	TMEM16A act -4.9
CCOc1cc(/C=N/NC(=O)c2cc(C)[nH]n2)ccc1OC(=O)c1ccc([N+](=O)[O-])cc1	TMEM16A inh 100 (no result: TMEM16A act)
O=C(c1cc2ccccc2o1)N(C1CC1)C1(C(=O)Nc2ccccc2)CCCC1	none
O=S(=O)(Nc1nc2ccccc2nc1Cl)c1ccc(Br)cc1	none
Cn1c(=O)[nH]c(=O)c2c1nc(N1CCN(Cc3ccccc3)CC1)n2CCSc1ncccn1	none
S=C(Nc1ccc2snnc2c1)N1CCN(c2ccccn2)CC1	none
O=C(CSc1ccc(-c2nc3ccccc3[nH]2)cn1)Nc1ccc2c(c1)OCCO2	none
CCOC(=O)c1cnc2c(C#N)c(C)nn2c1C	TMEM16A act -23
Cc1cccnc1NC(=O)C(C)N1C(=O)c2ccccc2C1=O (centres undefined)	none
CSCC(C)N1CCC(Oc2cccc(C(=O)NCc3ccccn3)c2)CC1 (centres undefined)	CHT inh -17
Cc1cccc(S(=O)(=O)NNC(=O)Cc2cccn2C)c1	TMEM16A inh 25
CC1CCC(C(=O)c2c(O)c3ccccc3oc2=O)CC1 (centres undefined)	CHT inh -11
CC(C)Cc1nn2c(=O)cc(COc3ccc(NC(=O)c4ccco4)cc3)nc2s1	none
NNc1nc2c(F)cc(F)cc2s1	none
CCOC(=O)C1(CCCc2ccccc2)CCN(C(=O)CSC)CC1	none
COc1cc(/C=N/N(C)c2ccccc2)cc(Cl)c1O	none
Cc1cccc(NC(=S)NCC(C)CSc2ccc(Cl)cc2)c1 (centres undefined)	TMEM16A inh 25
Cc1cc(Cn2nnc(-c3ccc(Br)cc3)n2)cc(C)c1O	none (no result: TMEM16A inh, CHT inh, CHT allo act)
O=C(Nc1cccc(Cl)c1N1CCCC1)c1ccc(Br)o1	TMEM16A inh 25
Cc1ccc(NC(=O)C(NC2CCCc3ccccc32)c2ccccc2)c([N+](=O)[O-])c1 (centres undefined)	TMEM16A act -5.8
O=[N+]([O-])c1ccc(N=Nc2c(Cl)cc(O)cc2Cl)cc1	TMEM16A inh 100, TMEM16A act -5.2
Clc1ccc(CONc2ncnc3nonc23)c(Cl)c1	TMEM16A inh 100
CCN(CC)S(=O)(=O)c1ccc(C(C)NC(=O)C2CCCN2C(=O)c2cccs2)cc1 (centres undefined)	none (no result: TMEM16A inh, CHT inh, CHT allo act)
CCCCNC(=O)c1sc(=S)n2c1[nH]c(=O)c1ccc(C(=O)NCCc3ccc(OC)c(OC)c3)cc12	none
N=c1n(CCN2CCCCC2)c2ccccc2n1CC(O)COc1ccccc1 (centres undefined)	CHT allo act 7.2
COc1ccc(F)cc1C(=O)C1CCCN(Cc2c(C)n(C)n(-c3ccccc3)c2=O)C1 (centres undefined)	none
